Data from PubChem BioAssay (NCATS).
Records with an inconclusive call do not appear. Calls of active or inactive are those of the source. Calls follow the shape of the dose curve; as a rule, active = well fitted inhibition curve with a large enough effect; inconclusive = small, poorly fitted or top-dose-only effect; inactive = flat fitted curve, though single readings scatter.

Columns and labels:
Assay in all cases: qHTS profiling for inhibitors of Plasmodium falciparum proliferation (AID 504749); also: nearly all actives have a fitted effect of over 60% in size
Conditions in all cases: P. falciparum in erythrocytes, SYBR Green DNA, 72 h; series mostly up to 28.7 µM
DIV30 = test system: DIV30
Procedure, shortened: (§1)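 P. falciparum-infected erythrocytes (0.3% parasitemia, 2.5% hematocrit final) were exposed to compounds for 72 h at 37 C in 5% CO2, then lysed with SYBR Green buffer overnight at room temperature; parasite DNA fluorescence was normalized to artemisinin and DMSO controls.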

ECU = test system: ECU
Procedure, shortened: as §1

FAB9 = test system: FAB9
Procedure, shortened: as §1

GB4 = test system: GB4
Procedure, shortened: as §1

HB3 = test system: HB3
Procedure, shortened: as §1

ICS = test system: ICS
Procedure, shortened: as §1

JCK = test system: JCK
Procedure, shortened: as §1

N140 = test system: N140
Procedure, shortened: as §1

P93_24 = test system: P93_24
Procedure, shortened: as §1

Dd2 = test system: Dd2
Procedure, shortened: as §1
Potency is read from the fitted curve at half-maximal effect.

In the case of O=C(Nc1ccc(Cl)cc1)Nc1ccc(Cl)c(Cl)c1, the Potency (DIV30) is reported as 1.69 µM (active), the Potency (ECU) is reported as 3.55 µM (active) and the Potency (FAB9) is reported as 5.01 µM (active). The Potency (GB4) was 2.39 µM (active), the Potency (HB3) was 11.2 µM (active) and the Potency (ICS) was 0.631 µM (active). For the same molecule, the Potency (JCK) was 10 µM (active), the Potency (N140) was 2 µM (active) and the Potency (P93_24) was 3.55 µM (active).

For O=[N+]([O-])c1ccc(O)c2ncccc12, the Potency (Dd2) was 12.6 µM (active), the Potency (GB4) was 15.1 µM (active) and the Potency (ICS) was 12.6 µM (active).

In the case of CCCCCCCCCCCCCCCC[N+](C)(C)Cc1ccccc1, the Potency (DIV30) is reported as 15.1 µM (active), the Potency (ECU) is reported as 3.16 µM (active) and the Potency (FAB9) is reported as 10 µM (active). For the same molecule, the Potency (GB4) was 5.36 µM (active), the Potency (ICS) was 2.82 µM (active) and the Potency (N140) was 14.1 µM (active). The Potency (P93_24) was 1.12 µM (active).

CCCCCCCCCCCCCC[N+](C)(C)C was tested, and the Potency (DIV30) was 6.75 µM (active), the Potency (Dd2) was 6.31 µM (active) and the Potency (ECU) was 4.47 µM (active). The Potency (FAB9) was 11.2 µM (active), the Potency (GB4) was 5.36 µM (active) and the Potency (HB3) was 6.31 µM (active). The Potency (ICS) was 2.51 µM (active), the Potency (N140) was 6.31 µM (active) and the Potency (P93_24) was 5.01 µM (active).

In the case of CC(NCCC(c1ccccc1)c1ccccc1)c1ccccc1 (centres undefined), the Potency (DIV30) is reported as 8.49 µM (active), the Potency (Dd2) is reported as 8.91 µM (active) and the Potency (ECU) is reported as 7.94 µM (active). For the same molecule, the Potency (GB4) was 15.1 µM (active), the Potency (HB3) was 10 µM (active) and the Potency (ICS) was 2.24 µM (active). The Potency (N140) was 11.2 µM (active) and the Potency (P93_24) was 12.6 µM (active).

CCCCCCCCCCCCCCCC[n+]1ccccc1 was tested, and the Potency (DIV30) was 13.5 µM (active), the Potency (Dd2) was 10 µM (active) and the Potency (ECU) was 7.08 µM (active). The Potency (GB4) was 3.38 µM (active), the Potency (ICS) was 2.51 µM (active) and the Potency (N140) was 8.91 µM (active). For the same molecule, the Potency (P93_24) was 7.94 µM (active).

Nc1ncnc2nc[nH]c12 was tested, and the Potency (DIV30) was “inactive”, the Potency (Dd2) was “inactive” and the Potency (ECU) was “inactive”. For the same molecule, the Potency (FAB9) was “inactive”, the Potency (GB4) was “inactive” and the Potency (HB3) was “inactive”. For the same molecule, the Potency (ICS) was “inactive”, the Potency (JCK) was “inactive” and the Potency (N140) was “inactive”. The Potency (P93_24) was “inactive”.

For CN1CCCN(C(c2ccccc2)c2ccc(Cl)cc2)CC1 (centres undefined), the Potency (GB4) was 13.5 µM (active), the Potency (ICS) was 8.91 µM (active) and the Potency (N140) was 10 µM (active). For the same molecule, the Potency (P93_24) was 7.08 µM (active).

For CN1CCC(Nc2ncc3ncnc(Nc4ccc(F)c(Cl)c4)c3n2)CC1, the Potency (Dd2) was 7.94 µM (active), the Potency (ECU) was 12.6 µM (active) and the Potency (GB4) was 13.5 µM (active). For the same molecule, the Potency (ICS) was 6.31 µM (active), the Potency (JCK) was 7.94 µM (active) and the Potency (N140) was 10 µM (active). The Potency (P93_24) was 7.08 µM (active).

Nc1ccc2cc3ccc(N)cc3nc2c1 was tested, and the Potency (FAB9) was 8.91 µM (active), the Potency (GB4) was 13.5 µM (active) and the Potency (ICS) was 2.82 µM (active).

For Nc1c2ccccc2nc2ccccc12, the Potency (DIV30) was 15.1 µM (active), the Potency (Dd2) was 12.6 µM (active) and the Potency (ECU) was 10 µM (active). For the same molecule, the Potency (GB4) was 10.7 µM (active), the Potency (ICS) was 7.94 µM (active) and the Potency (N140) was 5.01 µM (active). For the same molecule, the Potency (P93_24) was 7.08 µM (active).

O=S(=O)(O)c1ccc2nc(-c3ccccc3)[nH]c2c1 was tested, and the Potency (DIV30) was “inactive”, the Potency (Dd2) was “inactive” and the Potency (ECU) was “inactive”. For the same molecule, the Potency (FAB9) was “inactive”, the Potency (GB4) was “inactive” and the Potency (HB3) was “inactive”. For the same molecule, the Potency (ICS) was “inactive”, the Potency (JCK) was “inactive” and the Potency (N140) was “inactive”. For the same molecule, the Potency (P93_24) was “inactive”.
